The target in experiment [1] is CCAAT/enhancer-binding protein beta (Homo sapiens) (UniProt P17676). Kind of experiment: ATG_C_EBP_CIS: Attagene CIS-FACTORIAL HepG2 Assay for human CCAAT/Enhancer Binding Protein (C/EBP) beta (AID 2282927). The conditions noted are these: HepG2 Attagene cis-factorial transcription factor reporter; actives raise or lower the signal. A digest of the protocol: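 Endogenous transcription factor activity in human liver HepG2 cells is inferred from induction of a CEBPB-linked reporter mRNA. Exposure lasts 24 h; activity is fitted in both directions relative to DMSO.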

Experiment [2] can be described thus: ATG_CMV_CIS: Attagene CIS-FACTORIAL HepG2 Assay for human CMV (Internal Marker) (AID 2282928).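 Also: endpoint acts as a background internal control marker rather than a target.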 Particulars: HepG2 CMV promoter reporter, transcription factor profiling; actives raise or lower the signal. The method in brief:
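After transient transfection of HepG2 with reporter transcription units driven by cis-regulatory promoters, cells receive test chemical for 24 h. Labeled reporter amplicons, digested with HpaI, are sized and quantified by capillary electrophoresis against DMSO.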

Experiment [3] is described as follows: ATG_DR4_LXR_CIS: Attagene CIS-FACTORIAL HepG2 Assay for human Liver X Receptor (LXR), DR4 submotif (AID 2282929). The conditions noted are these: HepG2 Attagene DR4 cis-reporter, mRNA transcription; actives raise or lower the signal. A digest of the protocol: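 The endpoint is DR4-element-driven reporter transcripts after 24 h chemical exposure of transfected HepG2 cells. These were measured via RT-PCR and capillary electrophoresis, and gain or loss of signal was fitted relative to DMSO controls.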

For experiment [4], the target named is Aryl hydrocarbon receptor (Homo sapiens) (UniProt P35869). Kind of experiment: ATG_Ahr_CIS: Attagene CIS-FACTORIAL HepG2 Assay for human Aryl Hydrocarbon Receptor (Ahr) (AID 2282930). The conditions noted are these: HepG2 AhR cis-factorial reporter transcription; actives raise or lower the signal. The method in brief: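 Transient MRTU transfection of HepG2 → 24 h compound exposure → total RNA, oligo(dT) RT → PCR, 6-FAM extension, HpaI cut → CE fluorescence. DMSO = baseline; bidirectional curve fit.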

The nature of experiment [5]: ATG_AP_1_CIS: Attagene CIS-FACTORIAL HepG2 Assay for human Activator Protein 1 (AP-1) (AID 2282931). Particulars: HepG2 Attagene cis-factorial AP-1 reporter mRNA; actives raise or lower the signal. The method in brief: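 Readout is reporter transcript level from endogenous transcription factor activity, quantified by RT-PCR with fluorescent primer extension and capillary electrophoresis. Transiently transfected HepG2 cells, 24 h exposure. Curves fitted both directions versus DMSO.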

The nature of experiment [6]: ATG_AP_2_CIS: Attagene CIS-FACTORIAL HepG2 Assay for human Activator Protein 2 (AP-2) (AID 2282932). The conditions noted are these: HepG2 AP-2 cis-reporter, Attagene transcription factor profiling; actives raise or lower the signal. The method in brief:
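Step one: transient transfection of HepG2 with reporter transcription units. Step two: 24 h chemical exposure. Step three: RNA extraction, RT-PCR, labelled fragment analysis by capillary electrophoresis; DMSO serves as baseline.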

A short description of experiment [7]: ATG_BRE_CIS: Attagene CIS-FACTORIAL HepG2 Assay for human Bone Morphogenetic Protein (BMP) Response Element (BRE) (AID 2282933). Particulars: HepG2 BMP response element reporter, Attagene transcription factor profiling; actives raise or lower the signal. The method in brief:
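Gain- or loss-of-signal was derived by bidirectional fitting against DMSO controls. The signal came from reporter mRNA, measured by RT-PCR and capillary electrophoresis, in HepG2 cells transiently carrying multiple reporter units and dosed for 24 h.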

Experiment [8] deals with Retinoic acid receptor alpha (Homo sapiens) (UniProt P10276). Briefly: ATG_DR5_RAR_CIS: Attagene CIS-FACTORIAL HepG2 Assay for human Retinoic Acid Receptor Alpha (RARE), DR5 submotif (AID 2282934). Particulars: HepG2 Attagene cis-factorial RARE DR5 reporter, mRNA; actives raise or lower the signal. A digest of the protocol: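 Transient MRTU transfection of HepG2; 24 h compound treatment; TriZol RNA, oligo(dT) RT, PCR, FAM labelling, capillary electrophoresis. Bidirectional fit vs DMSO. Endogenous TF activity at DR5 RARE.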

For experiment [9], the target named is Transcription factor E2F1 (Homo sapiens) (UniProt Q01094). Briefly: ATG_E2F_CIS: Attagene CIS-FACTORIAL HepG2 Assay for human E2F Transcription Factor 1 (AID 2282935). The conditions noted are these: HepG2 Attagene cis-reporter, E2F reporter RNA transcripts; actives raise or lower the signal. A digest of the protocol: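 Total RNA from 24 h-treated, reporter-transfected HepG2 cells undergoes DNase I treatment, oligo(dT) reverse transcription, PCR and 6-FAM primer extension before capillary electrophoresis.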

The nature of experiment [10]: ATG_E_Box_CIS: Attagene CIS-FACTORIAL HepG2 Assay for human Enhancer Box (E-box) (AID 2282936). Particulars: HepG2 E-box cis-reporter transcription, actives raise or lower the signal. The method in brief:
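DMSO served as negative control and baseline for bidirectional fitting. Human hepatoma HepG2 cells, transiently transfected with cis-reporter constructs, were dosed 24 h; reporter mRNA read by RT-PCR and capillary electrophoresis.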

Experiment [11] can be described thus: ATG_M_61_CIS: Attagene CIS-FACTORIAL HepG2 Assay for M61 Transcription Factor (Internal Marker) (AID 2282937). The conditions noted are these: HepG2 Attagene CIS-FACTORIAL M61 internal marker reporter; actives raise or lower the signal. The method in brief:
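Readout is reporter mRNA by RT-PCR, fluorescent primer extension and capillary electrophoresis, with gain or loss fitted relative to DMSO. Transfected HepG2 cells carrying endogenous-TF-driven cis reporters were exposed to chemicals for 24 hours.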

Experiment [12] is described as follows: ATG_EGR_CIS: Attagene CIS-FACTORIAL HepG2 Assay for human Early Growth Response 1 (EGR1) (AID 2282938). Particulars: HepG2 Attagene CIS-FACTORIAL EGR reporter mRNA; actives raise or lower the signal. A digest of the protocol:
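After 24 h compound exposure, RNA from reporter-transfected HepG2 cells was reverse-transcribed, PCR-amplified, fluorescently labelled and resolved by capillary electrophoresis. EGR1 reporter transcript changes, up or down, were fitted against DMSO, reflecting endogenous transcription-factor activity.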

Experiment [13] can be described thus: ATG_M_19_CIS: Attagene CIS-FACTORIAL HepG2 Assay for M19 Transcription Factor (Internal Marker) (AID 2282939). The conditions noted are these: HepG2 Attagene CIS-FACTORIAL M19 internal marker reporter; actives raise or lower the signal. A digest of the protocol: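 Following a 24 h exposure, RNA from transfected HepG2 cells was reverse-transcribed, PCR-amplified with reporter-specific primers, end-labelled with 6-FAM and HpaI-digested before capillary separation. Values represent gain or loss versus DMSO.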

Experiment [14] can be described thus: ATG_Ets_CIS: Attagene CIS-FACTORIAL HepG2 Assay for human Erythroblast Transformation Specific (ETS) (AID 2282941). The conditions noted are these: HepG2 ETS cis-reporter transcription, actives raise or lower the signal. A digest of the protocol:
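Human HepG2 hepatoma cells were transiently transfected with promoter-driven reporter constructs and treated for 24 hours. Reporter transcripts were quantified by RT-PCR with fluorescent primer extension; bidirectional curve fitting used DMSO as reference.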

Experiment [15] deals with Hepatocyte nuclear factor 3-beta (Homo sapiens) (UniProt Q9Y261). Briefly: ATG_FoxA2_CIS: Attagene CIS-FACTORIAL HepG2 Assay for human Forkhead box A2 (FOXA2) (AID 2282942). Particulars: HepG2 cis-reporter transcription factor activity, 24 h; actives raise or lower the signal. A digest of the protocol:
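Endogenous transcription factor activity is captured via cis-element-driven reporter transcripts in transfected HepG2. Total RNA taken at 24 h post-dosing; labelled RT-PCR products resolved by capillary electrophoresis. Gain or loss fitted versus DMSO.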

Experiment [16] is described as follows: ATG_FoxO_CIS: Attagene CIS-FACTORIAL HepG2 Assay for human Forkhead box O (FoxO) (AID 2282943). Particulars: HepG2 Attagene cis-reporter, FoxO element, mRNA; actives raise or lower the signal. A digest of the protocol: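 HepG2, transient MRTU transfection (cis element, endogenous TFs). Dose 24 h. TriZol RNA → oligo(dT) RT → PCR → 6-FAM primer extension → HpaI cut → CE. Gain/loss vs DMSO.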

Experiment [17] can be described thus: ATG_GATA_CIS: Attagene CIS-FACTORIAL HepG2 Assay for human GATA Binding Protein (AID 2282944). The conditions noted are these: HepG2 GATA cis-element reporter, Attagene multiplex mRNA; actives raise or lower the signal. A digest of the protocol: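 DMSO serves as negative control and baseline for bidirectional fitting of reporter mRNA changes. HepG2 cells bearing transiently transfected cis-promoter reporters were exposed 24 h; transcripts detected via RT-PCR and capillary electrophoresis.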

Experiment [18] is described as follows: ATG_GLI_CIS: Attagene CIS-FACTORIAL HepG2 Assay for human Zinc Finger Protein GLI1 (AID 2282945). Particulars: HepG2, Attagene cis-factorial reporter mRNA, GLI element; actives raise or lower the signal. The method in brief: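 Bidirectional curve fits relative to DMSO, using reporter mRNA levels from RT-PCR plus capillary electrophoresis. Cells were HepG2 transiently carrying cis-regulated reporter constructs, harvested 24 h after dosing.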

Activity calls are given as the source filed them. The calls were made as follows: active = hit-call score of the fitted dose curve at least 0.9, where 1 is the maximum; inactive = score below 0.9.

Sequence of CCAAT/enhancer-binding protein beta (Homo sapiens) (P17676 whole entry, looked up): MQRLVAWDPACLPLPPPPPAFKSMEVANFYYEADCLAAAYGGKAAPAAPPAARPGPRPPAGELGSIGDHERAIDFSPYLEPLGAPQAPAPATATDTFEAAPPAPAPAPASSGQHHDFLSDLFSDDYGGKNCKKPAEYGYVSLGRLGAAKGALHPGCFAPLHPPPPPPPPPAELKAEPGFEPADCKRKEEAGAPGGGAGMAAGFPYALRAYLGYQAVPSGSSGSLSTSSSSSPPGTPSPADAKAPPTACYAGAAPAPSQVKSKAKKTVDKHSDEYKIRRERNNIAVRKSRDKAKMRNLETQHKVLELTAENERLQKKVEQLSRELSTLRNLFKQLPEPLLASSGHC
Sequence of Hepatocyte nuclear factor 3-beta (Homo sapiens) (Q9Y261 whole entry, looked up): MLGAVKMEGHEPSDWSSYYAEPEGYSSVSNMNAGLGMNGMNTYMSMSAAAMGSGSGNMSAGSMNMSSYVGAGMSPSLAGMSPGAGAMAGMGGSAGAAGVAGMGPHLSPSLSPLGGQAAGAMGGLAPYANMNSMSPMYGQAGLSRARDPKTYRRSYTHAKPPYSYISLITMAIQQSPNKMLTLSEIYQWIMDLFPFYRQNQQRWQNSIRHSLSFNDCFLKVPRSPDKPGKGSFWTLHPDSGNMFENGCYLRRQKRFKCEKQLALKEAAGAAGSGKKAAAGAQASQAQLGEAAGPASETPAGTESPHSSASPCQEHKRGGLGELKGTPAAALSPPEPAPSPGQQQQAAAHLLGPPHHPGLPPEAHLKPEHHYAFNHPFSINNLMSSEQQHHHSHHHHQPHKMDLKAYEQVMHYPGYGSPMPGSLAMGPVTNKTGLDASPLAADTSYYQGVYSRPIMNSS
Sequence of Transcription factor E2F1 (Homo sapiens) (Q01094 whole entry, looked up): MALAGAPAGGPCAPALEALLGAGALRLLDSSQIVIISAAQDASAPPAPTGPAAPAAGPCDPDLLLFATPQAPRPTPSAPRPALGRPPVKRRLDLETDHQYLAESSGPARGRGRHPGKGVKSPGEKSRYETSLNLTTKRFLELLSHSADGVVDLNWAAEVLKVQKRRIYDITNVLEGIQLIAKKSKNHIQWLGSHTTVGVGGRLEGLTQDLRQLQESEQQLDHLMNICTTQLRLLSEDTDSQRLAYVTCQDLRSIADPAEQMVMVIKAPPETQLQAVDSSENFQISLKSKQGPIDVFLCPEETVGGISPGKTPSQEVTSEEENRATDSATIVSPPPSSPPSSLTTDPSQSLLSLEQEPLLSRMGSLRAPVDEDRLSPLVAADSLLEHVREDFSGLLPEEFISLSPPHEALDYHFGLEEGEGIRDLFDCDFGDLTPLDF
Sequence of Aryl hydrocarbon receptor (Homo sapiens) (P35869 whole entry, looked up): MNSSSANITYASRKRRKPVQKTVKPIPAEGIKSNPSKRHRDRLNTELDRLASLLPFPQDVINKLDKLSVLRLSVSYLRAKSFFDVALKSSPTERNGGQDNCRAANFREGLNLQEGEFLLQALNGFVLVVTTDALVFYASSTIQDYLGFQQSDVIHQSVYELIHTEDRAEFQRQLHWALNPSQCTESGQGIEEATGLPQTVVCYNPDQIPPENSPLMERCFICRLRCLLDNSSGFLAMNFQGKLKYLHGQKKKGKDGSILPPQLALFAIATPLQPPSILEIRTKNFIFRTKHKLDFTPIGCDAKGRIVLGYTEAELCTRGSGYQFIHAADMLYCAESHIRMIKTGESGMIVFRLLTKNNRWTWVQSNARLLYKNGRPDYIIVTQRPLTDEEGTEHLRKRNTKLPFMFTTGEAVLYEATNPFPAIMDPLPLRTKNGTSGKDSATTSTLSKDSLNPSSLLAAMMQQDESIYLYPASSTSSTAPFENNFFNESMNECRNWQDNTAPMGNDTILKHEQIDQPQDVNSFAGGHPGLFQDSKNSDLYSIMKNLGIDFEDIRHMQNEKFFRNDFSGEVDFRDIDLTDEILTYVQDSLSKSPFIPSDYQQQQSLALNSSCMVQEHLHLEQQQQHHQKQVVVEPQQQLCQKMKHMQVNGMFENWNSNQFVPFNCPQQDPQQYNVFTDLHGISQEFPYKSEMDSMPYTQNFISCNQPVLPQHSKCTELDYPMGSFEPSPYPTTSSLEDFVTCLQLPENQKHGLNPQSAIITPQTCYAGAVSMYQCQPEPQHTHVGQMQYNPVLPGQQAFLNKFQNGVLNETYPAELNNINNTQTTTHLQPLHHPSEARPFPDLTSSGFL
Sequence of Retinoic acid receptor alpha (Homo sapiens) (P10276 whole entry, looked up): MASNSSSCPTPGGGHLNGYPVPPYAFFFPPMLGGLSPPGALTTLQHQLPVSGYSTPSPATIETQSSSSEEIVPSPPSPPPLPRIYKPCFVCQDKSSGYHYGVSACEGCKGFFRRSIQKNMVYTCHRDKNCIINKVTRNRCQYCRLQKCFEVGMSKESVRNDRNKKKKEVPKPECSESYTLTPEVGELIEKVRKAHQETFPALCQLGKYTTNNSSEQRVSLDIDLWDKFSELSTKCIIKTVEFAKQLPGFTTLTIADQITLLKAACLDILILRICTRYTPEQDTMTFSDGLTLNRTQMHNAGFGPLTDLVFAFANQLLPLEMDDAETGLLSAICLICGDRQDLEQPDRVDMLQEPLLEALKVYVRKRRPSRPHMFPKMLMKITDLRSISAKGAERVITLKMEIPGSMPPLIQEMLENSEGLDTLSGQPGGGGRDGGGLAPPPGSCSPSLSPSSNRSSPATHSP

As to `Cc1ccc(C)o1`, the outcome in experiment [1], in experiment [2], in experiment [3], in experiment [4], in [5] and in [6] was inactive. Further, the result in experiment [7], in experiment [8], in experiment [9], in experiment [10], in [11] and in [12] was inactive. Moreover, the call in experiment [13], in experiment [14], in [15], in [16], in [17] and in [18] was inactive.
On to `CCCCCCCCc1ccc(S(=O)(=O)O)cc1`, for which the outcome in [1], in experiment [2], in experiment [4], in experiment [5], in [6] and in experiment [7] was inactive. Besides, the outcome in experiment [8] and in [15] was inactive. Also, the AC50 in experiment [3] is 42.1 µM (active); in experiment [9], 155 µM (active); in experiment [10], 159 µM (active); in experiment [11], 155 µM (active); in experiment [14], 156 µM (active); in [16], 159 µM (active). The values for the concentration at half-maximal activity (AC50) in experiment [17] and in experiment [18] were 99.5 µM (active) and 168 µM (active), respectively.
`OCCc1ccccc1`: the outcome in experiment [1], in experiment [2], in experiment [4], in experiment [6], in experiment [7] and in experiment [8] was inactive. Moreover, the compound was classed as inactive in [9], in experiment [10], in experiment [11], in [12], in experiment [13] and in experiment [14]. In addition, the result in experiment [15], in experiment [16], in experiment [17] and in experiment [18] was inactive.
In the case of `CC1(C)CCC[C@]2(C)[C@H]3CCO[C@]3(C)CC[C@@H]12`, the call in [2], in experiment [3], in experiment [4], in experiment [6], in [7] and in experiment [8] was inactive. For the same compound, the compound was called inactive in [9], in experiment [11], in experiment [12], in experiment [13], in experiment [14] and in experiment [15]. Also, the result in experiment [16], in [17] and in [18] was inactive. The figures for the AC50 in experiment [5] and in [10] were 151 µM (active) and 58.3 µM (active), respectively.
As to `COC(C)(C)CC(C)=O`, the result in [1], in experiment [2], in experiment [3], in [4], in experiment [5] and in [6] was inactive. Besides, the result in experiment [7], in experiment [8], in [9], in experiment [10], in [11] and in experiment [14] was inactive. For the same compound, the compound was called inactive in experiment [15], in [16], in experiment [17] and in experiment [18].
Turning to `COc1ccc(N=Nc2cc(C)c(N=Nc3ccc(S(=O)(=O)O)cc3)cc2OC)cc1`, the half-maximal activity concentration (AC50) in experiment [1] is 42.9 µM (active); in experiment [3] it was 74.3 µM (active); in experiment [4], 4.25 µM (active); in [10], 100 µM (active); in [14], 166 µM (active); in [17], 100 µM (active). In addition, the call in experiment [2], in experiment [5], in experiment [6], in experiment [7], in experiment [8] and in experiment [9] was inactive. The call in experiment [11], in experiment [12], in experiment [15], in experiment [16] and in experiment [18] was inactive.
As for `C=CC(=O)OCCC#N`, the result in [1], in [4], in experiment [5], in [8], in [9] and in experiment [10] was inactive. Besides, the result in experiment [11], in experiment [13], in experiment [15] and in [17] was inactive. In addition, the AC50 in [2] was 100 µM (active); in experiment [3], 40.5 µM (active); in [6], 21.6 µM (active); in experiment [7] it was 26.7 µM (active); in [12] it was 82.6 µM (active); in experiment [14] it was 35.9 µM (active). The AC50 is 100 µM (active) in experiment [16] and 145 µM (active) in experiment [18].
As for `CCCC(C)=O`, the outcome in experiment [1], in [3], in experiment [4], in [5], in [6] and in [8] was inactive. In addition, the call in experiment [9], in experiment [10], in experiment [11], in [13], in experiment [14] and in experiment [15] was inactive. The compound was classed as inactive in experiment [16], in experiment [17] and in experiment [18].

(Values after PubChem BioAssay (EPA / NIEHS).)
